Common to all, as to assay type: functional
The target of experiment [1] is Solute carrier family 2, facilitated glucose transporter member 1 (Homo sapiens) (UniProt P11166). In words: ST_JUDE_LEISH: Cytotoxicity at 2uM final concentration against transgenic Leishmania Mexicana promastigotes LmGLUT1 that are glucose transport deficient and complemented with the human glucose transporter GLUT1. Activity is measured by DNA content using SYBR green in vitro.

Experiment [2] addresses Hexose transporter 1 (Plasmodium falciparum) (UniProt O97467). Nature of the experiment: ST_JUDE_LEISH: Cytotoxicity at 2uM final concentration against transgenic Leishmania Mexicana promastigotes LmPfHT that are glucose transport deficient and complemented with the Plasmodium falciparum hexose transporter. Activity is measured by DNA content using SYBR green in vitro.
Experiment [3] has as its target Glucose transporter (Leishmania mexicana) (UniProt O61059). In words: ST_JUDE_LEISH: Cytotoxicity at 2uM final concentration against transgenic Leishmania Mexicana promastigotes LmGT2 that are glucose transport deficient and complemented with the L. Mexicana glucose transporter 2. Activity is measured by DNA content using SYBR green in vitro.

By inhibition is commonly meant the drop in the measured response relative to a control, in per cent.

Chain of Solute carrier family 2, facilitated glucose transporter member 1 (Homo sapiens) (P11166 whole entry): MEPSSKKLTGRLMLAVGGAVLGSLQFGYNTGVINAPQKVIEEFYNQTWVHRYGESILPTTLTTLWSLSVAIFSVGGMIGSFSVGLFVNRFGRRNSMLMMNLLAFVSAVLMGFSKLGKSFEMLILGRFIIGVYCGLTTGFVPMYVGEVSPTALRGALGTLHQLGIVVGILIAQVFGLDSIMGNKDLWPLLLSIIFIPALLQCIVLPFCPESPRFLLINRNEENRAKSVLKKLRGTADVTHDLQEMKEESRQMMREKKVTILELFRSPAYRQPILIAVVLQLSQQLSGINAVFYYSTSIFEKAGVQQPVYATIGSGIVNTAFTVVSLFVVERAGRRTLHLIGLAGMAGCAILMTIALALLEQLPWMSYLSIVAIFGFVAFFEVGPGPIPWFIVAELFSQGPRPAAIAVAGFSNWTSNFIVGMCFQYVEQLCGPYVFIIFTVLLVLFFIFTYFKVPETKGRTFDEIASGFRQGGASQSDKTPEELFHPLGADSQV

In the case of `COc1cc(C)nc2ccc(NC(=O)Nc3ccc4nc(C)cc(OC)c4c3)cc12`, the inhibition in experiment [1] came out at 8.47%; in experiment [2], 6.65%; in experiment [3] it was 8.59%.

As to `CC(C)C[C@H](NC(=O)OC(C)(C)C)C(=O)Nc1ccc(Cc2ccc(NC(=O)[C@H](CC(C)C)NC(=O)OC(C)(C)C)cc2)cc1`, the figures for the inhibition in experiment [1], in experiment [2] and in experiment [3] were 3.16%, 3.22% and 2.99%, respectively.

On to `COc1ccc(-c2cccc(NC(=O)c3ccc(Cl)cc3)c2)cc1CNC(C)C`, for which the inhibition in experiment [1] was 3.8%; in experiment [2] it was 2.1%; in experiment [3], -1.5%.

In the case of `CN(C)CCCNc1ncnc2c1[nH]c1ccc(Br)cc12`, the inhibition in experiment [1] amounted to 1.44%; in experiment [2], 2.41%; in experiment [3], 1.04%.

In the case of `CCCOc1ccccc1C(=O)Nc1nonc1-c1ccc(OCC)c(OCC)c1`, the figures for the inhibition in experiment [1], in experiment [2] and in experiment [3] were 0.74%, 0.51% and 0.93%, respectively.

For `O=C(NCCCCN1CCC(c2ccc(C(F)(F)F)cc2C(F)(F)F)CC1)c1ccc(NC(=O)c2ccc(Cl)cc2)cc1`, the results for the inhibition in experiment [1], in experiment [2] and in experiment [3] were 0.67%, 3.98% and -1.54%, respectively.

Regarding `COc1ccc2c(NN=Cc3ccccc3)ccnc2c1`, the inhibition in experiment [1] was 1.36%; in experiment [2], -2.08%; in experiment [3] it was -1.04%.

Regarding `Fc1ccc2[nH]c(-c3ccc(-c4ccc(CNCC5CCCO5)cc4)cc3)nc2c1` (stereo not given), the figures for the inhibition in experiment [1], in experiment [2] and in experiment [3] were 12.4%, 11.2% and 7.73%, respectively.

Turning to `COc1ccccc1Nc1nc(C)cc(NCc2ccc(-c3c(C)noc3C)cc2)n1`, the values for the inhibition in experiment [1], in experiment [2] and in experiment [3] were 19.5%, 9.8% and 0.51%, respectively.

For the molecule `CN(CCCc1c[nH]c2ccccc12)CCC1CCC(NC(=O)/C=C/c2ccc(Cl)c(Cl)c2)CC1` (stereo not given), the inhibition in experiment [1] is 3.61%; in experiment [2], 2.63%; in experiment [3], 1.8%.

For the molecule `Oc1ccc(Nc2nc(N3CCCC3)c3ccccc3n2)cc1`, the inhibition in experiment [1] is 2.69%; in experiment [2], 1.64%; in experiment [3], -0.61%.

Regarding `Cc1cccc(-n2c(Nc3ccc(C)c(Cl)c3)nc3ccc(S(=O)(=O)NC(C)C(C)C)cc32)c1` (stereo not given), the inhibition in experiment [1] was 2.71%; in experiment [2], 1.5%; in experiment [3], -0.08%.

Turning to `Nc1ncc(-c2ccc(Br)cc2)c(N)n1`, the inhibition in experiment [1] is 1.2%; in experiment [2], -0.78%; in experiment [3] it was -0.3%.

`CN(c1ccc(NC(=O)Nc2cccc(Cl)c2)cc1)c1ccnc(N)n1`: the inhibition in experiment [1] was -0.39%; in experiment [2], 1.34%; in experiment [3], -0.01%.

Take `Cc1cccc2nc(-c3cccc(-c4cccc(NC(=O)Nc5ccc(Cl)c(Cl)c5)c4)c3)[nH]c12`: the values for the inhibition in experiment [1], in experiment [2] and in experiment [3] were -0.37%, -0.17% and -0.99%, respectively.

As to `CS(=O)(=O)c1ccc(Nc2ncc(-c3ccc(S(C)(=O)=O)cc3)c(OCC(F)(F)F)n2)cc1`, the inhibition was 4.36% in experiment [1], 0.18% in experiment [2] and 3.17% in experiment [3].

For the molecule `C[C@H](Cc1ccc(OCCCCCOc2ccc(C[C@@H](C)NC[C@H](O)c3cccc(Cl)c3)cc2)cc1)NC[C@H](O)c1cccc(Cl)c1`, the values for the inhibition in experiment [1], in experiment [2] and in experiment [3] were 106%, 104% and 107%, respectively.

Regarding `CCOc1ccc(-c2nc(NC(=O)COc3ccc(OC)cc3)sc2C)cc1`, the results for the inhibition in experiment [1], in experiment [2] and in experiment [3] were 9.63%, 10% and 10.1%, respectively.

As to `CC(=O)Nc1ccc(C(=O)Nc2cccc(-c3ccc(-c4nc5cc(F)ccc5[nH]4)cc3)c2)cn1`, the inhibition is -1.01% in experiment [1], 2.17% in experiment [2] and 0.38% in experiment [3].

Regarding `O=C(/C=C/c1ccc(Cl)cc1)NCCCCCN1CCC(C(=O)Nc2cccc(Cl)c2)CC1`, the inhibition in experiment [1] turned out to be 2.16%; in experiment [2] it was 2.2%; in experiment [3], 0.58%.

On to `COc1ccc(C2C(C(=O)Nc3ccccc3)=C(C)Nc3c(C(=O)Nc4ccccc4)cnn32)cc1` (stereo not given), for which the figures for the inhibition in experiment [1], in experiment [2] and in experiment [3] were 2.83%, 0.21% and 0.09%, respectively.

Regarding `CC(=O)Nc1ccc(C(=O)Nc2cccc(-c3csc(-c4nc5ccccc5[nH]4)c3)c2)cn1`, the inhibition was 0.54% in experiment [1], 1.56% in experiment [2] and -0.51% in experiment [3].

For `CCOC(=O)CNCC(=O)c1ccc(OCc2ccccc2)cc1`, the figures for the inhibition in experiment [1], in experiment [2] and in experiment [3] were 1.94%, 0.64% and 2.44%, respectively.

In the case of `COc1ccccc1C1CCN(C2CCC(NC(=O)/C=C/c3cc(F)c(F)cc3F)CC2)CC1` (stereo not given), the inhibition turned out to be 2.17% in experiment [1], 2.98% in experiment [2] and 2.21% in experiment [3].

In the case of `COc1cc2ncnc(Nc3ccc4nc(-c5ccccc5)[nH]c4c3)c2cc1OC`, the inhibition in experiment [1] came out at 4.22%; in experiment [2] it was 3.9%; in experiment [3], 2%.

As for `O=C(Nc1ccc(Cl)cc1)c1cccc(S(=O)(=O)NC2CCN(CC3CCCCC3)C2)c1` (stereo not given), the inhibition in experiment [1] amounted to 9.12%; in experiment [2] it was 8.41%; in experiment [3], 4.13%.

For the molecule `COc1cc2nc(N3CCN(C(=O)c4cccc(I)c4)CC3)nc(N)c2cc1OC`, the inhibition was 5.23% in experiment [1], 3.9% in experiment [2] and -0.04% in experiment [3].

As for `c1ccc2[nH]c(-c3ccc(-c4ccc(CN5CCN(CCN6CCOCC6)CC5)cc4)cc3)nc2c1`, the figures for the inhibition in experiment [1], in experiment [2] and in experiment [3] were 11.2%, 12.4% and 4.36%, respectively.

For `COc1ccc(-c2cnc3[nH]cc(-c4ccc(C(=O)O)c(C)c4)c3c2)cn1`, the inhibition in experiment [1] is 0.31%; in experiment [2], -0.48%; in experiment [3], 0.32%.

Turning to `CN1C(=C2SC(=Nc3ccc4ncccc4c3)N(Cc3ccccc3)C2=O)Sc2ccc(Cl)cc21`, the inhibition is 1.22% in experiment [1], 2.08% in experiment [2] and 1.06% in experiment [3].

`O=C(NC1CCN(Cc2ccc(Cl)cc2)CC1)c1cn(-c2ccccc2)nc1-c1cccnc1`: the inhibition in experiment [1] came out at 1.12%; in experiment [2], 0.95%; in experiment [3], 1.49%.

Take `Oc1ccc(CCNc2nc(NCc3ccccc3-c3ccc(C(F)(F)F)cc3)nc(N3CCNCC3)n2)cc1`: the inhibition in experiment [1] is 1.66%; in experiment [2], -2.19%; in experiment [3] it was 1.94%.

As to `O=C(Nc1cccc(-c2cccc(-c3nc4cc(C(F)(F)F)ccc4[nH]3)c2)c1)c1ccc(=O)[nH]n1`, the figures for the inhibition in experiment [1], in experiment [2] and in experiment [3] were 10.7%, 9.47% and 9.62%, respectively.

As to `Nc1nc(Cc2ccc(Cl)cc2)nc(Cc2ccc(Cl)cc2)n1`, the figures for the inhibition in experiment [1], in experiment [2] and in experiment [3] were -3.43%, -1.17% and 5.85%, respectively.

For `COc1ccc(/C=C/C(=O)NCCCCCN2CCC(c3c[nH]c4ccccc34)CC2)cc1O`, the inhibition in experiment [1] is 12.1%; in experiment [2], 9.97%; in experiment [3] it was 7.57%.

These data come from ChEMBL document CHEMBL3433997, “St. Jude Leishmania screening dataset” (2016).
